Experimental data: PubChem BioAssay AID1159580 (chemical genetic matrix, 2015)
Screen size: about 5,500 compounds; about 2,000 (36%) were called active. About 18% were inconclusive and are not listed. Cut-off read from the data, not from the text of the source: active = normalized growth mostly below about 0.91 (no sharp cut-off); inconclusive = no clear call, values can overlap the other calls; inactive = mostly above about 0.92. Some of the results follow.

Experiment: chemical genetic growth profiling, strain panel (AID 1159580);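 note: tested at 20 µM; growth read once vehicle control cultures reached saturation at 30 °C; 1 = growth at the plate median or of vehicle wells; lower values mean less growth of the strain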
Conditions: growth OD

Measured: normalized growth

CCOP(=S)(OCC)SCn1c(=O)oc2cc(Cl)ccc21
active: S. cerevisiae deletion strains, locus YLR262C, strain YPT6 (second series), active compounds read low 0.8 | S. cerevisiae deletion strains, locus YNL071W, strain lat1, active compounds read low 0.91
inactive: S. cerevisiae deletion strains, locus YJR043C, strain POL32, active compounds read low 1.01 | S. cerevisiae deletion strains, locus YJR075W, strain HOC1, active compounds read low 0.995 | S. cerevisiae deletion strains, locus YKL009W, strain mrt4, active compounds read low 0.98 | S. cerevisiae deletion strains, locus YKL068W, active compounds read low 1 | S. cerevisiae deletion strains, locus YKL085W, strain MDH1 (second series), active compounds read low 0.989 | S. cerevisiae deletion strains, locus YKL085W, strain MDH1, active compounds read low 0.989 | S. cerevisiae deletion strains, locus YKL160W, strain elf1, active compounds read low 0.968 | S. cerevisiae deletion strains, locus YKL190W, strain CNB1, active compounds read low 1.01 | S. cerevisiae deletion strains, locus YKR001C, strain vps1, active compounds read low 0.982 | S. cerevisiae deletion strains, locus YKR026C, strain gcn3, active compounds read low 0.947 | S. cerevisiae deletion strains, locus YKR091W, strain srl3, active compounds read low 0.963 | S. cerevisiae deletion strains, locus YLL001W, strain dnm1, active compounds read low 0.967 | S. cerevisiae deletion strains, locus YLL026W, active compounds read low 0.954 | S. cerevisiae deletion strains, locus YLL041C, strain sdh2, active compounds read low 0.954 | S. cerevisiae deletion strains, locus YLR027C, strain aat2, active compounds read low 0.954 | S. cerevisiae deletion strains, locus YLR039C, strain RIC1, active compounds read low 0.97 | S. cerevisiae deletion strains, locus YLR058C, strain SHM2, active compounds read low 1 | S. cerevisiae deletion strains, locus YLR102C, strain apc9, active compounds read low 0.995 | S. cerevisiae deletion strains, locus YLR221C, strain rsa3, active compounds read low 0.964 | S. cerevisiae deletion strains, locus YLR258W, strain gsy2, active compounds read low 0.93 | S. cerevisiae deletion strains, locus YLR262C, strain YPT6, active compounds read low 0.969 | S. cerevisiae deletion strains, locus YLR268W, strain sec22, active compounds read low 0.987 | S. cerevisiae deletion strains, locus YLR320W, strain mms22, active compounds read low 0.942 | S. cerevisiae deletion strains, locus YLR330W, strain CHS5, active compounds read low 0.985 | S. cerevisiae deletion strains, locus YLR342W, strain FKS1 (second series), active compounds read low 1.05 | S. cerevisiae deletion strains, locus YLR342W, strain FKS1, active compounds read low 0.93 | S. cerevisiae deletion strains, locus YLR357W, strain rsc2, active compounds read low 0.949 | S. cerevisiae deletion strains, locus YLR370C, strain arc18, active compounds read low 0.962 | S. cerevisiae deletion strains, locus YLR371W, strain rom2, active compounds read low 1 | S. cerevisiae deletion strains, locus YLR384C, strain iki3, active compounds read low 0.971 | S. cerevisiae deletion strains, locus YLR418C, strain cdc73, active compounds read low 0.97 | S. cerevisiae deletion strains, locus YML016C, strain PPZ1, active compounds read low 0.996 | S. cerevisiae deletion strains, locus YML032C, strain rad52, active compounds read low 0.998 | S. cerevisiae deletion strains, locus YML120C, strain ndi1, active compounds read low 0.965 | S. cerevisiae deletion strains, locus YML124C, strain tub3, active compounds read low 0.991 | S. cerevisiae deletion strains, locus YMR058W, strain fet3, active compounds read low 0.966 | S. cerevisiae deletion strains, locus YMR078C, strain ctf18, active compounds read low 0.989 | S. cerevisiae deletion strains, locus YMR125W, strain sto1, active compounds read low 0.961 | S. cerevisiae deletion strains, locus YMR129W, active compounds read low 0.949 | S. cerevisiae deletion strains, locus YMR205C, strain PFK2, active compounds read low 0.895 | S. cerevisiae deletion strains, locus YMR223W, strain ubp8, active compounds read low 0.998 | S. cerevisiae deletion strains, locus YMR231W, strain pep5, active compounds read low 0.973 | S. cerevisiae deletion strains, locus YMR263W, strain SAP30, active compounds read low 1 | S. cerevisiae deletion strains, locus YMR307W, strain GAS1, active compounds read low 1.03 | S. cerevisiae deletion strains, locus YNL067W, strain RPL9B, active compounds read low 0.993 | S. cerevisiae deletion strains, locus YNL128W, strain TEP1, active compounds read low 0.989 | S. cerevisiae deletion strains, locus YNL153C, strain GIM3, active compounds read low 0.994 | S. cerevisiae deletion strains, locus YNL209W, strain ssb2, active compounds read low 0.983 | S. cerevisiae deletion strains, locus YNL233W, strain BNI4, active compounds read low 0.995 | S. cerevisiae deletion strains, locus YNL248C, strain rpa49, active compounds read low 0.966 | S. cerevisiae deletion strains, locus YNL250W, strain rad50, active compounds read low 0.993 | S. cerevisiae deletion strains, locus YNL271C, strain bni1, active compounds read low 0.992 | S. cerevisiae deletion strains, locus YNL298W, strain CLA4, active compounds read low 0.997 | S. cerevisiae deletion strains, locus YNL307C, strain MCK1, active compounds read low 0.991 | S. cerevisiae deletion strains, locus YNL322C, strain KRE1 (second series), active compounds read low 0.958 | S. cerevisiae deletion strains, locus YNL322C, strain KRE1, active compounds read low 1 | S. cerevisiae deletion strains, locus YNR049C, strain mso1, active compounds read low 0.961 | S. cerevisiae deletion strains, locus YNR052C, strain pop2, active compounds read low 0.992 | S. cerevisiae deletion strains, locus YOL006C, strain TOP1, active compounds read low 0.981 | S. cerevisiae deletion strains, locus YOL012C, strain htz1 1.68 | S. cerevisiae deletion strains, locus YOL147C, strain pex11, active compounds read low 0.996 | S. cerevisiae deletion strains, locus YOR001W, strain rrp6, active compounds read low 0.969 | S. cerevisiae deletion strains, locus YOR061W, strain CKA2, active compounds read low 0.985 | S. cerevisiae deletion strains, locus YOR069W, strain VPS5, active compounds read low 1 | S. cerevisiae deletion strains, locus YOR070C, strain gyp1, active compounds read low 0.961 | S. cerevisiae deletion strains, locus YOR080W, strain dia2, active compounds read low 0.961 | S. cerevisiae deletion strains, locus YOR083W, strain WHI5, active compounds read low 0.961 | S. cerevisiae deletion strains, locus YOR106W, strain vam3, active compounds read low 0.963 | S. cerevisiae deletion strains, locus YOR136W, strain idh2, active compounds read low 0.999 | S. cerevisiae deletion strains, locus YOR144C, strain elg1, active compounds read low 0.982 | S. cerevisiae deletion strains, locus YOR184W, strain ser1, active compounds read low 0.978 | S. cerevisiae deletion strains, locus YOR265W, strain rbl2, active compounds read low 0.952 | S. cerevisiae deletion strains, locus YOR270C, strain vph1, active compounds read low 0.963 | S. cerevisiae deletion strains, locus YOR290C, strain snf2, active compounds read low 0.963 | S. cerevisiae deletion strains, locus YOR316C, strain cot1, active compounds read low 0.991 | S. cerevisiae deletion strains, locus YPL051W, strain arl3, active compounds read low 0.953 | S. cerevisiae deletion strains, locus YPL055C, strain LGE1, active compounds read low 0.981 | S. cerevisiae deletion strains, locus YPL078C, strain atp4, active compounds read low 0.962 | S. cerevisiae deletion strains, locus YPL106C, strain sse1, active compounds read low 0.994 | S. cerevisiae deletion strains, locus YPL240C, strain hsp82, active compounds read low 0.948 | S. cerevisiae deletion strains, locus YPL241C, strain CIN2, active compounds read low 0.994 | S. cerevisiae deletion strains, locus YPR119W, strain clb2, active compounds read low 0.99 | S. cerevisiae deletion strains, locus YPR141C, strain kar3, active compounds read low 0.993 | S. cerevisiae deletion strains, locus YPR163C, strain tif3, active compounds read low 0.993 | S. cerevisiae deletion strains, locus YPR167C, strain met16, active compounds read low 0.984 | S. cerevisiae deletion strains, strain wtn01, active compounds read low 0.99 | S. cerevisiae strains, strain wild type, active compounds read low 0.993
